Shown are actives, neighbours in structure and some others; about 21% of the full set was active somewhere.
Giardia FBPA inh: qHTS Assay for Inhibitors of Fructose-1,6-bisphosphate Aldolase from Giardia Lamblia; Potency, µM (top dose mostly 59.6 µM), usual class: inhibitors; purified Giardia FBPA; actives 0.71% (n = 290,000); A8B2U2; note: nearly all actives have a fitted effect of over 55% in size
Target sequence (A8B2U2 whole entry, looked up): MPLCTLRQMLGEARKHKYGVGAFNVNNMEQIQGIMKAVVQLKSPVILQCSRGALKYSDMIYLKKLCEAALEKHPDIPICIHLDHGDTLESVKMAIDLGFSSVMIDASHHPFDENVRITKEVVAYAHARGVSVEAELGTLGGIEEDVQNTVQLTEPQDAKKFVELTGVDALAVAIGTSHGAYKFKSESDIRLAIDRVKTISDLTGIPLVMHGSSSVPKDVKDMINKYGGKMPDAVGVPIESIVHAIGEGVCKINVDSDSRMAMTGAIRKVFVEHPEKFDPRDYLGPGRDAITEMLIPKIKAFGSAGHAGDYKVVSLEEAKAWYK
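Giardia FBPA (40 nM reagent) was preincubated 10 min at RT with compound (up to 57.5 uM final), then substrate plus GAPDH/TPI/NAD/arsenate coupling system with diaphorase/resazurin was added; resorufin fluorescence (525/598 nm) was read after 20 min.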
CHX counter: Cycloheximide Counterscreen for Small Molecule Inhibitors of Shiga Toxin | AID 2314, 2010 | actives 12% (n = 300,000) | cell reporter, cycloheximide protein synthesis inhibition counterscreen | max response, %; in the data active = max response mostly above about 13%, no sharp cut-off; inactive = mostly below about 14%; note: read at 38.3 µM for the half of the compounds with a filed dose
Shiga inhibitor: A qHTS for Small Molecule Inhibitors of Shiga Toxin | inhibition, % at 38.7 µM | actives 9.2% (n = 290,000) | Vero cells, Shiga toxin protein synthesis inhibition reporter | AID 2315, 2010; in the data active = inhibition mostly above about 28%, no sharp cut-off; inactive = mostly below about 43%
Pf growth 48h: Primary qHTS for delayed death inhibitors of the malarial parasite plastid, 48 hour incubation; actives 5.9% (n = 310,000); Potency, µM (top dose mostly 28.7 µM), usual class: inhibitors; AID 504832, 2011; P. falciparum luciferase growth in erythrocytes, 48 h
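Compounds are pin-transferred into medium, infected erythrocytes (2% hematocrit, 0.1% parasitemia final) are added, and plates sit one parasite generation at 37 C in 5% CO2. Detection reagent is then added and luminescence measured.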
NS1 function inh: qHTS Assay for Inhibitors of Influenza NS1 Protein Function | actives 0.4% (n = 270,000) | AID 2326, 2010 | Potency, µM (titrated, usually from 46.1 µM); calls by dose curve; note: actives are rising curves; nearly all actives have a fitted effect of over 50% in size
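Read-out: OD600 growth recovery of NS1-expressing budding yeast. Cells grown overnight at 30C in -URA glucose medium, washed, resuspended and diluted 1:100 in 2% galactose assay medium, pH 6.0. Same strain lacking NS1 served as positive control.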
Pf growth 96h: Primary qHTS for delayed death inhibitors of the malarial parasite plastid, 96 hour incubation | P. falciparum luciferase reporter growth, 96 h | Potency, µM (titrated, usually from 28.7 µM), hits mostly inhibitors | actives 6.9% (n = 320,000) | AID 504834, 2011
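Compounds incubated with erythrocytes infected by luciferase-expressing P. falciparum (2% hematocrit, 0.05% parasitemia final) for 96 hours, 37 C in 5% CO2. Growth inhibition scored as decreased luciferase luminescence.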
A number is an active result; 0 = inactive; ? = inconclusive; - = no result shown; + = active, no number; [ ] = dose if it differs, or a comment. Unless noted, calls come from the whole dose curve; as a rule, active = well fitted curve in the direction sought with a large enough effect; inconclusive = small, poorly fitted or top-dose-only effect, or another doubt; inactive = no such curve, though single readings can be large; an effect the other way counts as inactive or inconclusive.

SMILES	Giardia FBPA inh	CHX counter	Shiga inhibitor	Pf growth 48h	NS1 function inh	Pf growth 96h
Cc1c(NC(=O)c2ccc(NS(=O)(=O)c3ccccc3)cc2)c(=O)n(-c2ccccc2)n1C	0	0	0	0	0	?
CC[C@H](C)[C@H]1O[C@]2(CC[C@@H]1C)C[C@@H]1C[C@@H](C/C=C(\C)[C@H](O[C@@H]3C[C@H](OC)[C@H](O[C@@H]4C[C@H](OC)[C@@H](O)[C@H](C)O4)[C@H](C)O3)[C@@H](C)/C=C/C=C3\CO[C@@H]4[C@H](O)C(C)=C[C@@H](C(=O)O1)[C@]34O)O2	-	-	-	1.2µM	-	4.8µM
COc1cccc(Oc2coc3cc(OC(=O)N4CCOCC4)ccc3c2=O)c1	0	0	0	0	0	?
C=C(C)C1CC=C(C)/C(=N\NC(=O)CCC(=O)Nc2ccc(C)c(C)c2)C1 (configuration not stated)	0	0	0	0	0	0
COc1ccc(C(=O)NCc2nnc(SCC(=O)NCCc3ccccc3)o2)cc1	-	0	0	0	0	?
CNc1nc(Cl)nc2c1ncn2CC(COC(=O)C(C)(C)C)COC(=O)C(C)(C)C	0	0	0	-	-	-
CCN(CC)CCN1C(=O)C(=O)/C(=C(/O)c2cnn(-c3ccccc3)c2C)C1c1ccc(C)o1 (configuration not stated)	0	47	87	0	0	-
Cc1ccc(S(=O)(=O)N2CCN(Cc3ccsc3)CC2)cc1	0	0	0	0	0	0
O=C(NC1CC1)C1CC(=O)N(c2cccc(Cl)c2)C1 (configuration not stated)	-	0	0	10µM	0	?
CS(=O)(=O)Nc1cccc(-c2cc(Nc3ccccc3)ncn2)c1	0	-	-	-	-	-
O=C(Oc1ccccc1)N1CCOCC1	0	0	0	0	0	?
CC(C)Cc1nnc(NC(=O)C23CC4CC(CC(C4)C2)C3)s1	0	0	0	?	0	?
COc1ccc(OCC(=O)Nc2ccccc2OC(F)F)cc1	0	9.6	0	0	0	-
O=C(c1ccccc1)N1CCN(C2c3cccc4cccc(c34)C2NS(=O)(=O)c2ccccc2)CC1 (configuration not stated)	0	0	0	6.6µM	?	4.1µM
CCCCOc1ccc(/C=C/C(=O)Nc2ccc([N+](=O)[O-])cc2C)cc1	0	0	0	0	0	?
Cc1ccc(N2CCN(c3ccc(C)cc3)C2c2cccnc2)cc1	0	19	0	-	0	1.3µM
O=C(c1ccccc1Cc1ccccc1)N1CCN(S(=O)(=O)c2ccccc2)CC1	0	0	0	0	0	?
CCCC(=O)Nc1ccc(NC(=O)c2ccccc2OC)cn1	0	0	0	?	0	0
CCc1nc2ccc(C(=O)Nc3nnc(C)s3)cc2nc1CC	0	12	0	0	0	0
Cc1cc(C)c2[nH]c(C)c(CN3CCCCCC3)c(=O)c2c1	0	0	0	0	0	0
OCCC#Cc1ccc(CN2CCN(C3CCCCC3)C(CCO)C2)cc1 (configuration not stated)	0	0	0	?	0	0
Cc1cc(S(=O)(=O)Nc2noc3ccccc23)ccc1F	0	0	0	0[0.00184 µM]	0	0
O=C1CCN(Cc2cccnc2)CCN1[C@H](CO)Cc1ccccc1	0	0	0	0	0	0
COc1cccc(N2CC(C(=O)NNC(=O)c3ccc(Cl)cc3)CC2=O)c1 (configuration not stated)	0	0	0	0	0	5.9µM
CC1CCCCN1CCNS(=O)(=O)c1ccc2c(c1)oc(=O)n2C (configuration not stated)	0	0	0	0	0	?
SMILES	Giardia FBPA inh	CHX counter	Shiga inhibitor	Pf growth 48h	NS1 function inh	Pf growth 96h
CCN1CCN(Cc2nc3c(c(=O)n(C)c(=O)n3C)n2CCCc2ccccc2)CC1	0	0	0	0	0	-
Cc1cc(C(=O)Cn2nnc3ccccc3c2=O)c(C)n1Cc1cccs1	0	37	0	0	0	0
Cc1ccc(-c2nn(-c3ccccc3)cc2NC(=O)c2ccccc2)cc1	0	19	44	0	0	0
CC(NC(=O)c1ccco1)C(c1cccs1)N1CCN(c2ccccc2)CC1 (configuration not stated)	0	0	0	11.7µM	0	13.1µM
O=[N+]([O-])c1ccccc1S(=O)(=O)N1CCN(C2CCN(Cc3ccccc3)CC2)CC1	-	0	0	0	0	0
O=C(/C=C/c1cccc([N+](=O)[O-])c1)Nc1ccc(NC(=O)c2cccs2)cc1	0	0	0	0	0	0
Cc1c(/C(O)=C2/C(=O)C(=O)N(CCN3CCOCC3)C2c2cccs2)cnn1-c1ccccc1 (configuration not stated)	0	40	86	0	0	0
Cc1csc(CN(C)C(=O)C2CCC(=O)N(CCN(C)C)C2)n1 (configuration not stated)	-	0	0	0	0	0
Cc1ccccc1-n1nnnc1SCc1csc(-c2ccccc2)n1	0	0	0	-	0	9.3µM
CC(=O)N1CCN(C(c2ccccc2)c2ccccc2)CC1	0	-	-	-	0	-
CCCn1nnc(NC(=S)NC(=O)c2ccc(-c3ccc(Br)cc3)o2)n1	?	0	0	0	0	?
Nc1nc2c(nc(Br)n2C2OC(CO)C(O)C2O)c(=O)[nH]1 (configuration not stated)	0	-	-	-	-	-
c1ccc(N2CCN(c3ccccc3)C2c2ccncc2)cc1	0	0	0	13µM	0	-
O=C(/C=C/c1ccccc1)OCCN1C(=O)c2ccccc2C1=O	0	0	0	0	0	0
O=C(c1ccccc1OC(F)F)N1CCN(S(=O)(=O)c2ccc3c(c2)OCCCO3)CC1	-	-	-	15µM	-	0
Cc1ccc(NC(=O)/C=C/c2ccc([N+](=O)[O-])s2)cc1	0	25.6	+	?	0	?
Cc1ccc2nc(Cl)c(/C=N/Nc3ccc(C(=O)O)cc3)cc2c1	?	32.2	0	0	0	0
O=C(Nc1ccccc1)N(Cc1ccc(Cl)cc1)CC(O)C(F)(F)F (configuration not stated)	0	0	0	15µM	0	0
CSc1nnc(SCC(=O)Nc2ccc3[nH]c(=O)[nH]c3c2)s1	-	-	-	0	-	0
Cn1c(SCc2ccccn2)nnc1-c1ccccc1	0	36	103	0	0	0
BrCCOCCOc1ccc2ccccc2c1	0	65	0	0	0	0
